Source: PubChem (several laboratories)
Only some compounds are listed: those with a hit (about 2.1% of all), similar ones and a draw of the others.
EP2 modulator: EP2 receptor modulators, cAMP readout, primary screen, cell-based, HTRF cAMP, PGE2 stimulation; Prostaglandin E2 receptor EP2 subtype (Homo sapiens), P43116; EP2-expressing cells, cAMP HTRF FRET, PGE2 co-stimulation; induction, % at 25 µM; 260,000 tested, 0.83% active;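 active = compounds whose cAMP rise, as percent of the full-agonist control response, exceeds 60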;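 note: rat C6 glioma line stably carrying human EP2 under a CMV promoter; the protocol text gives 20 µM as final concentration; 100% = response of wells given 1 µM PGE2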
Target sequence (P43116 whole entry, looked up): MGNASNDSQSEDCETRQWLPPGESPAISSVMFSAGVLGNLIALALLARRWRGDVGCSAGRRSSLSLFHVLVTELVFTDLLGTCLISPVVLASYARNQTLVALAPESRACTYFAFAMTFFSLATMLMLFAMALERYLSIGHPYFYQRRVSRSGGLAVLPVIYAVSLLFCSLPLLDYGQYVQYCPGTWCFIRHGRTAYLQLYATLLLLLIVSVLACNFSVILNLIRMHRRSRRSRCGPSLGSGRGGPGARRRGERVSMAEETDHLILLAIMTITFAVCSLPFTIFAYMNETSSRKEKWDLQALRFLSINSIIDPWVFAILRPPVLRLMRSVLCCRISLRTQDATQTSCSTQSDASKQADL
GSH bead fluor: compound fluorescence on glutathione beads, profiling panel, artefact control, biophysical, 488/530 nm, flow cytometry | fluorescence (KMESF) at 10 µM | 190,000 tested, 0.25% active | GSH beads flow cytometry, compound fluorescence 488/530 nm; hits give high values; in the data active = fluorescence above about 89;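 note: glutathione beads carrying GST-tagged Bcl family fusion proteins plus one bare bead set; values are compound well signal with DMSO vehicle wells as background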
EP2 antag: human EP2 receptor antagonists, primary screen, TR-FRET cAMP, C6 glioma cells; Prostaglandin E2 receptor EP2 subtype (Homo sapiens), P43116; C6 glioma cells expressing human EP2; cells stimulated with saturating PGE2; AID 1422, 2008; 260,000 tested, 0.52% active; inhibition, % at 25 µM;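 active = percent inhibition above 40 after rounding to a whole number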;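 note: rat C6 glioma host cells with rolipram phosphodiesterase inhibitor present; the protocol text gives 20 µM as final concentration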
Efa HMGR inh: inhibitors of E. faecalis class II HMGR, primary screen, biochemical, Enterococcus faecalis; HMG-CoA reductase (Enterococcus faecalis, mvaE); purified E. faecalis HMGR, NADPH absorbance 340 nm kinetic; inhibition, % at 10 µM; 190,000 tested, 0.41% active; AID 1066, 2008;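 active = inhibition above a set limit, the median over all tested compounds plus 3 SD, cut at about 9.5% in these data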;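 note: enzyme runs in reverse so mevalonate oxidation gives rising NADPH absorbance; 0% = complete reaction with DMSO and 100% = background rate lacking mevalonate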
Avidin bead fluor: green autofluorescence of compounds with avidin beads – biophysical, 488/530 nm, flow cytometry, artefact control, profiling panel. compound fluorescence 488/530 nm; hits give high values. fluorescence (KMESF) at 10 µM. 220,000 tested, 0.38% active. AID 1775, 2009; in the data active = fluorescence above about 47
Starred values were filed as active, the others as inactive; ! = not confirmed by another sample.

`CCOc1cccc(/C(O)=C2/C(=O)C(=O)N(CCN(C)C)C2c2cccnc2)c1` (stereo unspecified) gave EP2 modulator 0 and EP2 antag 6.
Screening CCOC(=O)NC(=O)CSc1nnnn1-c1ccccc1 returned EP2 modulator 5, GSH bead fluor 30, EP2 antag 9, Efa HMGR inh -1 and Avidin bead fluor 109*.
For O=C(N1CCCC1)N1CCC(Cn2nc(-c3ccccc3)ccc2=O)CC1 the results were EP2 modulator 0.
For c1ccc2nc(N3CCCC3)c(N3CCCC3)nc2c1 the results were EP2 modulator 68*!, GSH bead fluor 10, EP2 antag 11, Efa HMGR inh 0 and Avidin bead fluor 9.
`COc1cccc2cc(C(=O)N3CCCCC3C)c(=O)oc12` (stereo unspecified) gave EP2 modulator 13, GSH bead fluor 120*, EP2 antag 2, Efa HMGR inh -5 and Avidin bead fluor 5.
`O=C(NCC1CCCO1)c1cccnc1NCc1ccc(F)cc1` (stereo unspecified) gave EP2 modulator 6, GSH bead fluor 10, EP2 antag 9, Efa HMGR inh -2 and Avidin bead fluor 12.
Screening CC(C)(C)c1ccc(N/N=C(\C#N)S(=O)(=O)C(C)(C)C)cc1 returned EP2 modulator -48, GSH bead fluor 12, EP2 antag 6, Efa HMGR inh -8 and Avidin bead fluor 16.
For CC1=C(C#N)c2nc(N)c(C#N)c(C)c2/C1=C\c1ccc(C)cc1 the results were EP2 modulator -111, GSH bead fluor 12, EP2 antag 40*!, Efa HMGR inh -4 and Avidin bead fluor 31.
CC1(C)CC(C)(c2ccc(O)cc2O)N(c2cccc(Cl)c2)C(=S)N1 (stereo unspecified) was read as EP2 modulator -7, GSH bead fluor 30, EP2 antag 10, Efa HMGR inh 11* and Avidin bead fluor 6.
Screening CCCCOCCCNC(=O)c1ccc(OCC)cc1 returned EP2 modulator 11, GSH bead fluor 12, EP2 antag 13, Efa HMGR inh 10* and Avidin bead fluor 20.
O=C(COc1ccc2ccccc2c1)N1CCN(C(=O)c2cccnc2)CC1 was read as EP2 modulator -3, GSH bead fluor 17, EP2 antag 4, Efa HMGR inh -3 and Avidin bead fluor 85*.
Screening Cc1cc2c(o1)c1cnn(CC(=O)N3CCC(C)CC3)c(=O)c1n2C returned EP2 modulator 5.
CCN(Cc1cc(=O)n2ccsc2n1)Cc1nc2ccccc2c(=O)[nH]1 was read as EP2 modulator 4, GSH bead fluor 15, EP2 antag 6, Efa HMGR inh 11* and Avidin bead fluor 11.
Screening CC(C)(C)C(=O)Nc1nnc(-c2ccccc2F)s1 returned EP2 modulator -55 and EP2 antag 10.
COC(=O)c1ccc(Oc2nc(N3CCCCC3)nc(N3CCOCC3)n2)cc1 was read as EP2 modulator 47, GSH bead fluor 42, EP2 antag 7, Efa HMGR inh 0 and Avidin bead fluor 20.
For CSc1nc2ccc(S(=O)(=O)N3CCCCC3)cc2s1 the results were EP2 modulator -15, GSH bead fluor 24, EP2 antag 13, Efa HMGR inh 3 and Avidin bead fluor 50*.
For CN(c1ccccc1)c1nc2ccsc2c(=O)s1 the results were EP2 modulator 35, GSH bead fluor 32, EP2 antag 2, Efa HMGR inh -8 and Avidin bead fluor 169*.
Screening CC1(C)N=C(N)N=C(N)N1c1cccc(OCc2cccc([N+](=O)[O-])c2)c1 returned EP2 modulator 10 and EP2 antag 47*.
For COc1ccccc1NC(=O)Nc1ccc(Br)cn1 the results were EP2 modulator -4, GSH bead fluor 266*, EP2 antag 1, Efa HMGR inh -3 and Avidin bead fluor 6.
For CCC(c1nnnn1C1CCCCC1)N(Cc1ccc(C)cc1)Cc1cc2cccc(C)c2[nH]c1=O (stereo unspecified) the results were EP2 modulator 66* and EP2 antag 9.
`Cc1ccc2cc(CN(Cc3ccco3)C(=O)NC3CCCCC3)c(=O)[nH]c2c1C` gave EP2 modulator 61*, GSH bead fluor 14, EP2 antag 6, Efa HMGR inh -1 and Avidin bead fluor 7.
Screening NS(=O)(=O)C1=C(Cl)CC2=NC(CCC(=O)O)=NS(=O)(O)=C2C1 returned EP2 modulator 11 and EP2 antag 45*.
O=C(COc1ccccc1)Nc1ccccc1N1CCCCC1 was read as EP2 modulator 64*!, GSH bead fluor 58, EP2 antag 11, Efa HMGR inh -4 and Avidin bead fluor 9.
COc1ccc(OC(=O)c2cc(S(=O)(=O)N3CCCCC3)ccc2Cl)cc1 was read as EP2 modulator -8 and EP2 antag 7.
Screening NC(=O)CSc1nc2ccccc2n1Cc1ccccc1F returned EP2 modulator 7, GSH bead fluor 19, EP2 antag 16, Efa HMGR inh 1 and Avidin bead fluor 7.
COc1ccc(CN(Cc2cc3ccc(C)c(C)c3[nH]c2=O)C(=O)NC2CCCCC2)cc1 was read as EP2 modulator 26 and EP2 antag 9.
Screening Cc1cc(C)nc(SCNC(=O)c2ccccc2)n1 returned EP2 modulator 21, GSH bead fluor 13, EP2 antag 3, Efa HMGR inh 11* and Avidin bead fluor 6.
`CCOc1ccc(N2C(=O)C3CCCN3C2=O)cc1` (stereo unspecified) gave EP2 modulator -3, GSH bead fluor 20, EP2 antag 5, Efa HMGR inh 1 and Avidin bead fluor 8.
Screening Cc1ccc(C(=O)O)cc1NC(=S)NC(=O)C(c1ccccc1)c1ccccc1 returned EP2 modulator 48, GSH bead fluor 35, EP2 antag 20, Efa HMGR inh -1 and Avidin bead fluor 8.
`O=S1(=O)N[C@H]2CC[C@H]3NS(=O)(=O)N[C@H]4CC[C@@H](N1)N4S(=O)(=O)N23` gave EP2 modulator 27 and EP2 antag 45*.
NS(=O)(=O)c1cc(Br)c(N=Nc2ccc(O)c3ncccc23)c(Br)c1 was read as EP2 modulator -17 and EP2 antag 47*.
`CCOc1cc(C2C3=C(CCCC3=O)Nc3ccc4ncccc4c32)ccc1O` (stereo unspecified) gave EP2 modulator 16, GSH bead fluor 10, EP2 antag 4, Efa HMGR inh 12* and Avidin bead fluor 24.
For O=C1CCc2cc(S(=O)(=O)NC(Cc3ccccc3)C(=O)NCCC3=CCCCC3)ccc2N1 (stereo unspecified) the results were EP2 modulator -28, GSH bead fluor 20, EP2 antag 18, Efa HMGR inh 0 and Avidin bead fluor 54*.
For Cn1nnc(NC(=O)c2cc(Cl)ccc2Cl)n1 the results were EP2 modulator -44 and EP2 antag 10.
`CN(C)c1nc(Nc2ccc(Cl)c(Cl)c2)nc(Nn2cnnc2)n1` gave EP2 modulator -57 and EP2 antag 10.
